Hit rate of the full screen: of about 330,000 compounds, about 560 (0.17%) were called active. About 1% were inconclusive and are not listed. The list comes from a sample in which actives are over-represented; it also holds similar structures and randomly drawn compounds. Unmarked numbers belong to inactive results. Calls come from the whole dose curve; as a rule, active = well fitted inhibition curve with a large enough effect; inconclusive = small, poorly fitted or top-dose-only effect, or effect the other way; inactive = flat fitted curve, though single readings scatter.
Target: ATP-dependent 6-phosphofructokinase (Trypanosoma brucei brucei) (UniProt O15648)
Sequence (O15648 whole entry, looked up): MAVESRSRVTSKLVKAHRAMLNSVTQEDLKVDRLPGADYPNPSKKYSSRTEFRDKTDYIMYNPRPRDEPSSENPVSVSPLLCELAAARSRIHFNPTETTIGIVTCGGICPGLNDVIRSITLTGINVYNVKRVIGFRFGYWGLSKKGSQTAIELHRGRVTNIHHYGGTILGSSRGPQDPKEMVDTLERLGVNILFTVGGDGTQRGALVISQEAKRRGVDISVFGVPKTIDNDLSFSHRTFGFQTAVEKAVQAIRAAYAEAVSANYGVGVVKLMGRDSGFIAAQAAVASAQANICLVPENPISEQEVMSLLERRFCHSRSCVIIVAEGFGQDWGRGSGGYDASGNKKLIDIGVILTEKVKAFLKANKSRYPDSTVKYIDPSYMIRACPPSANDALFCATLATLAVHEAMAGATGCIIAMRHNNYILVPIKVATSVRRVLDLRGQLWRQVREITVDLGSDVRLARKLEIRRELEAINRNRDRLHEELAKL
Experiment: qHTS Assay to Find Inhibitors of T. brucei phosphofructokinase; note: nearly all actives have a fitted effect of over 60% in size;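 for activity, negative = inhibition: 0% = uninhibited 1x PFK enzyme wells and -100% = no-enzyme wells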
Details: T. brucei PFK, ADP-Glo luminescence; series mostly up to 57.5 µM; activity, negative = inhibition: at the top concentration
Outline: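 PFK 1.25 nM, F6P 0.5 mM, ATP 0.1 mM, 0.1 M TEA pH 8.0, 5 mM MgCl2, 0.01% Tween20, 0.1% BSA; 45 min RT. ADP-Glo readout. qHTS titration up to 57 uM; curves fitted, compounds curve-classed.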
Potency is the fitted concentration of half-maximal effect.

| SMILES | activity, negative = inhibition | Potency |
| --- | --- | --- |
| CCOc1ccc(NC(=O)c2ccc(CSc3nnnn3C)cc2)cc1 | -15.6% |  |
| CC(NC(=O)CCCC1CCCCC1)c1ccc(S(N)(=O)=O)cc1 (configuration not stated) | -0.196% |  |
| Cc1nn(Cc2ccc(F)cc2)c(C)c1NC(=O)c1cccnc1Cl | 0.406% |  |
| CCN(CC)CCn1cnc2c1c(=O)n(CCOC(=O)c1cc(OC)c(OC)c(OC)c1)c(=O)n2C | 0.629% |  |
| NC(=O)c1ncc(C(F)(F)F)cc1Oc1ccc(F)cc1 | 2.27% |  |
| CCN(CC(=O)N1CCCC1)S(=O)(=O)c1ccc(F)cc1 | 1.92% |  |
| Nc1cc(N)nc(SCc2ccc(Cl)cc2)n1 | -10.3% |  |
| CCCCc1nnc(NC(=O)CS(=O)(=O)Cc2ccccc2)s1 | 4.44% |  |
| O=S(=O)(NC1CC1)c1ccc(F)c(F)c1 | 0.12% |  |
| Cc1cccc(-n2c(N)c(C(=O)N3CCN(C)CC3)sc2=S)c1 |  | 12 µM (active) |
| Cc1ccc(C2CC(c3cccc(Br)c3)n3nc(N)nc3N2)cc1 (configuration not stated) | 5.14% |  |
| O=C(CSc1nc2ccccc2c(=O)[nH]1)Nc1nc(-c2ccc(Br)cc2)cs1 |  | 2.69 µM (active) |
| O=C(NC1CCCCC1)c1ccc(CNc2c(N3CCOCC3)c(=O)c2=O)cc1 | 2.59% |  |
| COc1ccc(C(=O)/C=C/c2ccc(-c3ccccc3)cc2)cc1CSCC(=O)O | -0.707% |  |
| Cc1c(CC(=O)N2CCN(C(=O)C3COc4ccccc4O3)CC2)c(=O)oc2c(O)c(O)ccc12 (configuration not stated) |  | 4.78 µM (active) |
| Cc1cc(C(=O)Nc2c(C)nn(Cc3ccccc3)c2C)on1 | 3.52% |  |
| C=Cn1cc[n+](CC(=O)c2ccc(OC)c(OC)c2)c1 | 8.02% |  |
| Cc1cccc(NC(=S)Nc2ccc3cn[nH]c3c2)c1 | 3.21% |  |
| CN1CCN(C(=O)c2ccc(NS(=O)(=O)c3ccccc3)cc2)CC1 | -0.0214% |  |
| CC(C)C[C@H](NC(=O)N1CCn2c1nc1ccccc12)C(=O)NC1CC1 | 1.02% |  |
| CC(C)[C@H](NC(=O)N1CCn2c1nc1ccccc12)C(=O)NCCc1ccccc1 | 10.6% |  |
| NS(=O)(=O)c1ccc(NC(=S)NC(=O)c2cccc(Br)c2)cc1 | 0.423% |  |
| Cc1cc(NS(=O)(=O)c2ccc(NC(=O)C(C)Oc3cccc(C)c3C)cc2)nc(C)n1 (configuration not stated) | -5.56% |  |
| COc1ccccc1N(CC(=O)Nc1ccc(C)cc1Cl)S(=O)(=O)c1cccs1 | 0% |  |
| Cc1nn(Cc2ccc(Cl)c(Cl)c2)c(C)c1NC(=O)c1cc(C2CC2)on1 |  | 9.53 µM (active) |
| COC(=O)CNC(=O)c1ccc2c(c1)S(=O)(=O)c1ccccc1C2=O | -1.45% |  |

| SMILES | activity, negative = inhibition | Potency |
| --- | --- | --- |
| CCOC(=O)c1ccccc1NC(=O)CSc1nc2ccccc2c(=O)[nH]1 | 0.653% |  |
| Cc1c(C)c2ccc(OCC(=O)N3CCC(C(=O)O)CC3)c(C)c2oc1=O | -0.415% |  |
| COc1cc(S(=O)(=O)N2CCOCC2)ccc1NC(=O)COc1ccc(N(C)S(=O)(=O)c2ccc(C)cc2)cc1 | 4.44% |  |
| CC(C)CN(CC(C)C)CC(O)CN(c1ccccc1)S(=O)(=O)c1ccccc1[N+](=O)[O-] (configuration not stated) | -3.71% |  |
| CCc1ccc(Nc2nnc(SCC(=O)c3ccc4c(c3)NC(=O)CO4)s2)cc1 | -3.38% |  |
| CCCCNC(=O)OCCSCCS(=O)(=O)c1ccc(Cl)cc1 | -7.12% |  |
| Cc1ccc(CN(C)Cc2cc(=O)oc3cc(C)c(Cl)cc23)cc1 | 0.644% |  |
| CCC(C)c1ccc(NC(=O)COC(=O)C2CCCC2)cc1 (configuration not stated) | -1.93% |  |
| O=C1CCN(Cc2ccccc2)CCN1[C@H](CSc1ccccc1)c1ccccc1 | 0.129% |  |
| N#CCSc1nn(-c2ccc(F)cc2)c(=S)s1 | 0.779% |  |
| Cc1ccc(C(CC(=O)O)NC(=O)c2ccc(S(=O)(=O)N3CCCC3)cc2)cc1 (configuration not stated) | -3.41% |  |
| COc1ccc(NC(=O)Cn2cc(C(=O)c3ccncc3)c(=O)c3cc(C)ccc32)cc1Cl | -0.896% |  |
| CCc1ccc(N(CC)c2ncnc3nc[nH]c23)cc1 | -1.92% |  |
| CC(Oc1cc2oc(=O)c3c(c2cc1Cl)CCCC3)C(=O)NCc1ccncc1 (configuration not stated) | 0.885% |  |
| Cc1cc(C)c(S(=O)(=O)n2cc(C(C)C(N)C(=O)O)c3ccccc32)c(C)c1 (configuration not stated) | -0.251% |  |
| O=C(Nc1ccc(Cl)c(Cl)c1)N1CC=C(c2ccccc2)CC1 | -23.1% |  |
| COCCNC(=O)COc1ccc(N(C)S(=O)(=O)c2ccc3ccccc3c2)cc1 | 1.54% |  |
| COc1cc(NC(=O)COC(=O)CSc2ccc3ccccc3c2)c(C)cc1[N+](=O)[O-] | 0.214% |  |
| O=C(Cn1c(COc2ccccc2)nc2ccccc21)Nc1cc(Cl)c(Cl)cc1Cl | -10.8% |  |
| CCOc1ccc(/C=C/C(=O)N(CC)CC(=O)NCc2cccs2)cc1OC | 0.107% |  |
| C=CCOc1ccc(/C=C2\SC(=S)N(CCC(=O)O)C2=O)cc1 | -6.36% |  |
| CCOC(=O)c1cnc(SC)nc1Sc1ccc(Cl)cc1Cl | -2.53% |  |
| Cc1ccc(-c2nn(-c3ccccc3)cc2/C=C2\SC(=S)N(CCCCCC(=O)O)C2=O)o1 |  | 4.78 µM (active) |
| CC(C)c1ccc(NC(=O)Cn2ncc3ccccc32)cc1 | 2.07% |  |
| Cc1cccc(NC(=S)Nc2ccc(Cl)c(Cl)c2)c1 |  | 10.7 µM (active) |
| CC(NC(=O)c1ccc(S(=O)(=O)Nc2ccccc2)cc1)c1ccc(S(N)(=O)=O)cc1 (configuration not stated) | 4.34% |  |

From PubChem BioAssay AID485367 (National Center for Advancing Translational Sciences (NCATS), 2010)
